Compounds without any hit were thinned out: in the full panel of roughly 79,000, 15% have a hit. The source made the active and inactive calls. Cut-off read from the data, not from the text of the source: active = growth inhibition above about 70%; inactive = the rest.
Tests used:
[1] = NCI Yeast Anticancer Drug Screen. Data for the rad50 strain (AID 155);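 note: 0% = growth of vehicle-only cultures of the same strain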; conditions: S. cerevisiae rad50 strain growth inhibition; at 50.0 µM; active compounds read high
Outline: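 A DNA repair-deficient yeast mutant serves as the test organism; compound-induced growth inhibition is calculated against vehicle-treated cells.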

[2] = NCI Yeast Anticancer Drug Screen. Data for the mec2-1 strain (AID 157); conditions: S. cerevisiae mec2-1 strain, at 50.0 µM, active compounds read high
Outline: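 Strain: mec2-1 (DNA repair/cell cycle alteration). Compound exposure, then growth measured; inhibition expressed relative to vehicle.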

[3] = NCI Yeast Anticancer Drug Screen. Data for the sgs1 mgt1 strain (AID 161);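 note: 0% = growth of cultures given vehicle only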; conditions: S. cerevisiae sgs1 mgt1 strain, at 50.0 µM, active compounds read high
Outline: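 Inhibition of yeast growth, normalised to vehicle-treated controls, is reported for a strain bearing genetic alterations in DNA damage repair.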

[4] = NCI Yeast Anticancer Drug Screen. Data for the cln2 rad14 strain (AID 165);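 note: 0% = growth equal to vehicle treated cultures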; conditions: S. cerevisiae cln2 rad14 strain, at 50.0 µM, active compounds read high
Outline: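 Compounds are applied to the cln2 rad14 yeast strain, and growth is then compared with that of vehicle-treated cultures to give inhibition.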

[5] = NCI Yeast Anticancer Drug Screen. Data for the bub3 strain (AID 167); conditions: S. cerevisiae bub3 mutant strain, at 50.0 µM, active compounds read high
Outline: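 Inhibition values come from growth of compound-treated mutant yeast normalised to vehicle-treated controls.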

[6] = NCI Yeast Anticancer Drug Screen. Data for the mlh1 rad18 strain (AID 175); conditions: S. cerevisiae mlh1 rad18 strain growth inhibition; at 50.0 µM; active compounds read high
Outline: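 Read-out is yeast growth inhibition, calculated against vehicle-only controls. The compound was applied to a strain engineered with DNA damage repair alterations.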

Measured: growth inhibition

O=c1c2ccccc2[nH]c2ccc(Br)cc12
inactive: [1] 8.25% | [2] 2.2% | [3] 3.8% | [4] -6.1% | [5] 2.95% | [6] 17.8%

O=c1nc(/C=C/c2ccccc2Cl)cc2n1CCN2CCO
inactive: [1] -17.4% | [2] -10.7% | [3] -4.2% | [4] 4.1% | [5] -3.1% | [6] -10.2%

Cc1nc(-n2nc(-c3ccccc3)cc2-c2ccccc2)sc1C(=O)CC(=O)C(=O)Nc1ccc(Cl)c(Cl)c1
inactive: [1] 6.15% | [2] -5.55% | [3] 24.6% | [4] 13.8% | [5] 48.5% | [6] 24.8%

C/C(=C\CNc1ncnc2c1ncn2C1CCCCO1)COP(=O)(O)O (stereo unspecified)
inactive: [1] 19.6% | [2] 6.4% | [3] 19.6% | [4] 22.2% | [5] -4.8% | [6] 27.9%

CS(=O)(=O)C(c1nc2n(c1O)C(=N)N=N2)c1nc2n(c1O)C(=N)N=N2 (stereo unspecified)
inactive: [1] -3.2% | [2] 12.1% | [3] -6.15% | [4] -17.1% | [5] -5.2% | [6] 9.8%

CCCCOC(=O)c1ccc(Cl)c(Cl)c1
inactive: [1] -1.7% | [2] -3.2% | [3] -14.9% | [4] -32.9% | [5] 3% | [6] 7.45%

Clc1ccc2nc(/C=C/c3ccccc3)ccc2c1
inactive: [1] -10.7% | [2] -4.2% | [3] -9.4% | [4] 3.35% | [5] 6.9% | [6] -15.7%

Cc1ccc(OC(=O)c2ccccc2)cc1CC(Cl)(Cl)Cl
inactive: [1] -0.75% | [2] -6% | [3] -9.3% | [4] -19.3% | [5] 2.8% | [6] -14.3%

Cn1c(=O)c2ncn(CC3CCCCC3)c2n(C)c1=O
inactive: [1] 6.15% | [2] 11.6% | [3] 5.05% | [4] -5.9% | [5] 2.05% | [6] -4.95%

CCN(CC)c1ncnc2c1nc(C)n2Nc1ccccc1
inactive: [1] 13.7% | [2] -3.1% | [3] 1.3% | [4] 7.4% | [5] 0.5% | [6] -10.7%

O=Cc1[nH]c(=S)[nH]c(=O)c1Cc1cccc(Cl)c1
inactive: [1] 63.9% | [2] 35.2% | [4] 56.2%
active: [3] 83.2% | [5] 77.5% | [6] 83.2%

CCOC(=O)c1c(-c2ccc([N+](=O)[O-])cc2)c(/C=N\O)n(-c2ccccc2)c1C
inactive: [1] 1.45% | [2] 6.7% | [3] 3.3% | [4] -17% | [5] -1.95% | [6] 20%

CCC(C(=O)O)C(C)(C)O (stereo unspecified)
inactive: [1] -10.8% | [2] -11.1% | [3] -7.95% | [4] 7.05% | [5] -0.85% | [6] -15.3%

CC(O)CC1CC(=O)CCC1=O (stereo unspecified)
inactive: [1] 0.35% | [2] -18.1% | [3] -10.7% | [4] -29.2% | [5] -5.85% | [6] 8.3%

C/C(CC(=O)Nc1cc(C)ccc1C)=N/N=C(N)N
inactive: [1] -24.6% | [2] -28.3% | [3] -11.5% | [4] 17.8% | [5] -22.9% | [6] -8.55%

CC(=O)OCC1OC(N2C(c3ccccc3)=CC(c3cccs3)C(C#N)=C2S)C(OC(C)=O)C(OC(C)=O)C1OC(C)=O (stereo unspecified)
inactive: [1] 27.4% | [2] 28.9% | [3] 40.6% | [4] 18% | [5] 46.2% | [6] 23.3%

NS(=O)(=O)c1ccc(NC(=O)CCl)cc1
inactive: [1] 6.5% | [2] -6.8% | [3] -1.9% | [4] 11.7% | [5] 3.3% | [6] -15.9%

CC1=NNC(=O)CC1C(O)c1ccc(F)cc1 (stereo unspecified)
inactive: [1] -33.5% | [2] 1.4% | [3] -10.1% | [4] -2.35% | [5] 0% | [6] -1.85%

CC(=O)OC1CC2C(C)(CCC3C2(C)CCC2(C)C4CC(C)(C)CCC4(C)CCC32C)C1C (stereo unspecified)
inactive: [1] -28.2% | [2] -18.3% | [3] -7.5% | [4] 2.75% | [5] -3.2% | [6] 3.2%

C=C1C(=O)O[C@@H]2C[C@]3(C)[C@@H](C[C@H]12)[C@](C)(O)CC[C@@H]3O
inactive: [1] 5.65% | [2] -10.1% | [3] 1.5% | [4] -37.5% | [5] 7.5% | [6] 0.3%

COC1OC(CO)C(O)C(O)C1Br (stereo unspecified)
inactive: [1] 19.8% | [2] 13.9% | [3] 13% | [4] 31.7% | [5] 23.8% | [6] 21.2%

CC(C)(C)c1ccc(O)c(CN(Cc2cc(C(C)(C)C)ccc2O)c2ccccc2)c1
inactive: [1] 44.4% | [2] 26.9% | [3] 21.6% | [4] -2.2% | [5] 62% | [6] 54.8%

Nc1nc(Cc2ccccc2)cc(-c2cc(Cc3ccccc3)nc(N)n2)n1
inactive: [1] 2.7% | [2] 4.7% | [3] 5.2% | [4] 1.8% | [5] -6.3% | [6] 1.7%

COC(=O)/C(C#N)=C/Sc1ccccc1
inactive: [1] 61.6% | [2] 33.7% | [3] 38% | [4] 7.2% | [5] 26.6% | [6] -7.7%

NC(=O)C(=Cn1c(=S)[nH]c2ccccc21)C(N)=O
inactive: [1] -51.9% | [2] -23.2% | [3] -19.1% | [4] -0.5% | [5] -1.8% | [6] -28.2%

OC/C(Cc1cccc(O)c1)=C(/CO)Cc1cccc(O)c1
inactive: [1] 5.5% | [2] 7.3% | [3] 6.7% | [4] 3.45% | [5] 10.4% | [6] 8.8%

CC(/C=N/NC1=NCCCN1)=N\NC1=NCCCN1
inactive: [1] -7.05% | [2] -8.75% | [3] -14.3% | [4] 8.25% | [5] 2.9% | [6] -12.2%

c1ccc(Sc2nc(Sc3ccccc3)nc(Sc3ccccc3)n2)cc1
inactive: [1] -23.9% | [2] -16.4% | [3] -15.2% | [4] 17.9% | [5] -20.1% | [6] -31.7%

CC1=NN2C(=O)C(c3ccccc3)SC2=NC(C)(C)C1 (stereo unspecified)
inactive: [1] 13.1% | [2] -18.9% | [3] 4.05% | [4] 26.6% | [5] -9.15% | [6] -7.25%

CCOC(=O)c1[nH]c(C(=O)O)c(C(=O)OCC)c1C
inactive: [1] 7.3% | [2] 3.7% | [3] 4.85% | [4] -12.8% | [5] -5.3% | [6] -10.1%

c1cc2c([nH]1)CCCC2
inactive: [1] 12.5% | [2] 14.3% | [3] 2.45% | [4] 21.1% | [5] 23.6% | [6] 13.9%

NC(=S)c1ccccc1N=Cc1cccs1
inactive: [1] 26.8% | [2] 16.1% | [3] 14.2% | [4] -7.7% | [5] 53.6% | [6] 41.5%

CCOC(=O)c1cc2cc(Br)ccc2[nH]1
inactive: [1] 2% | [2] -24% | [3] 8.5% | [4] 5.9% | [5] -2.7% | [6] 20.4%

Cc1ccc(C(=O)NC(N)=O)cc1
inactive: [1] 12.4% | [2] -6.25% | [3] -17.8% | [4] -51.4% | [5] -13.1% | [6] -18.6%

COc1c(C(=O)/C(=N/Nc2cccc(Cl)c2)C(C)=O)c(O)c(OC)c2occc12
inactive: [1] -5.15% | [2] -8% | [3] -6.6% | [4] -8.5% | [5] 8.2% | [6] 7.65%

CCN(CC)CC1(C)NN=C2C(n3cccc3)=CC=CN21 (stereo unspecified)
inactive: [1] -3.7% | [2] 11.7% | [3] -3.4% | [4] -20.6% | [5] -4.2% | [6] -4.9%

CC(=O)NC(C)CC1=CC(=O)C(C)=CC1=O (stereo unspecified)
inactive: [1] 1.45% | [2] -13.4% | [3] -16.1% | [4] -33.7% | [5] -18.9% | [6] -11.6%

Cc1oc2ccccc2c(=O)c1CO
inactive: [1] -12.6% | [2] 13.2% | [3] 2% | [4] -9.85% | [5] -11.1% | [6] -12.2%

CCOC(=O)C(NC(=O)Nc1ccccc1F)(OC)C(F)(F)F (stereo unspecified)
inactive: [1] -23.1% | [2] -38.3% | [3] -75.4% | [4] -4.3% | [5] -28% | [6] -59.6%

Cc1ccc(S(=O)(=O)N/N=C/C(C)(c2ccccc2)c2ccccc2)cc1
inactive: [2] 52% | [3] 69.3% | [4] 40.2% | [5] 15.8% | [6] 47.8%
active: [1] 70.9%

Nc1ccccc1NC(=O)c1nc2ccccc2[nH]1
inactive: [1] 1.55% | [2] 15.2% | [3] 19.6% | [4] 6% | [5] 7.8% | [6] 4.5%

— PubChem BioAssay (NCI)
